Data from ChEMBL document CHEMBL4808148, “HDAC6 screening dataset using tau-based substrate in an enzymatic assay yields selective inhibitors and activators” (2021).
The whole screen tested about 5,600 compounds, of which about 390 (7%) showed an effect of 50% or more. Shown is part of a subset that was picked to be rich in strong results.

Target: T1, Protein deacetylase HDAC6 (Homo sapiens) (UniProt Q9UBN7)
T1 sequence (whole entry): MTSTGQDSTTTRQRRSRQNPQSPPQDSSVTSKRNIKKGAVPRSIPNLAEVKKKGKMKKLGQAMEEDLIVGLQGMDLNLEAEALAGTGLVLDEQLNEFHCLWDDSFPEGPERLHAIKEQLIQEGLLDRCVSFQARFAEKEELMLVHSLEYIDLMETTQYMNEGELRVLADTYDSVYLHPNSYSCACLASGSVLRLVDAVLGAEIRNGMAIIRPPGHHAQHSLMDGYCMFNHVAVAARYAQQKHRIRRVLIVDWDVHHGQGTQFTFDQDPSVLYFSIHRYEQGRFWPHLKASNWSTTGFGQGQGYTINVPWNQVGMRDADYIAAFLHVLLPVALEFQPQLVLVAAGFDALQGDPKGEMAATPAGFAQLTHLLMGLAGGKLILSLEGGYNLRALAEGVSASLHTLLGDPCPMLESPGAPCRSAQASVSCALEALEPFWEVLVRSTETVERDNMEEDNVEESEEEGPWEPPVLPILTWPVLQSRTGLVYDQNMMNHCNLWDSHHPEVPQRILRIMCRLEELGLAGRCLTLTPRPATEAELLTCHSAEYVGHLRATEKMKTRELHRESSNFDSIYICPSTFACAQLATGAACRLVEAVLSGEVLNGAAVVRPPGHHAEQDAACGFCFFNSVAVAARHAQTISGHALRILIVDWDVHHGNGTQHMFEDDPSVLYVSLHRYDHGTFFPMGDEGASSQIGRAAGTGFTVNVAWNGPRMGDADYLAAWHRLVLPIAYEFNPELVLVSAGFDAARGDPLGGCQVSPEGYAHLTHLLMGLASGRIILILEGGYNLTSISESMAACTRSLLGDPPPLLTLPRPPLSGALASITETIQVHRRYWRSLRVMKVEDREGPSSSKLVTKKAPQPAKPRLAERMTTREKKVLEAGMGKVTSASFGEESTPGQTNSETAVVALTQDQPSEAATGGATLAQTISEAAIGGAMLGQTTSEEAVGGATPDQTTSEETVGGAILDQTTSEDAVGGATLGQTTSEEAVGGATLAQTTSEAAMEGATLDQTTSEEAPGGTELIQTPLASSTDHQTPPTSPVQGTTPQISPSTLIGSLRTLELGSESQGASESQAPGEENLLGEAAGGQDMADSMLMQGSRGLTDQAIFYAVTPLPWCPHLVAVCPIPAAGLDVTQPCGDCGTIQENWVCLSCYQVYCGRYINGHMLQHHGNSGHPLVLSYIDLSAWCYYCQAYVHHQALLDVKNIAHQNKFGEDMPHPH
Details: at 10 µM

SMILES	inhibition
NS(=O)(=O)c1cc(C(=O)O)cc(N2CCCC2)c1Oc1ccccc1	1.91%
O=C(c1ccc(OCCN2CCCCC2)cc1)c1c(-c2ccc(O)cc2)sc2cc(O)ccc12	38.5%
O=C(NCc1ccc2c(c1)OCO2)c1c(Cl)cccc1Cl	76.1%
COc1ccc(S(=O)(=O)Nc2cccnc2Nc2ccc(O)cc2)cc1	34.3%
Cc1cccc(Nc2cc(Cl)nc(SCC(=O)O)n2)c1C	9.22%
COC(=O)Nc1nc2cc(C(=O)c3ccc(F)cc3)ccc2[nH]1	1.02%
O=C(Nc1ccccc1)c1cc([N+](=O)[O-])ccc1Cl	-6.48%
COC(=O)Nc1nc2cc(SC(C)C)ccc2[nH]1	79.4%
O=C(O)[C@@H](S)[C@@H](S)C(=O)O	28.7%
CC1CS(=O)(=O)CCN1/N=C/c1ccc([N+](=O)[O-])o1 (stereo not given)	-9.63%
CO[C@H]1CC[C@@H](C(=O)c2ccc3nc4c(cc3c2)CCCO4)CC1	61%
COc1ccccc1OC(=O)C(C)c1ccc(CC(C)C)cc1 (stereo not given)	10.7%
Cn1cnc2[nH]c(=O)[nH]c(=O)c21	9.47%
CC1(C)C(/C=C/C=C/C=C/C=C2\N(CCCCS(=O)(=O)O)c3ccc4ccccc4c3C2(C)C)=[N+](CCCCS(=O)(=O)[O-])c2ccc3ccccc3c21	21.1%
Cc1ccc(F)c(NC(=O)Nc2ccc(-c3cccc4[nH]nc(N)c34)cc2)c1	94.5%
CCS(=O)(=O)CCn1c([N+](=O)[O-])cnc1C	-4.7%
c1cn2cc(-c3ccc4cn[nH]c4c3)nc(Nc3ccc(N4CCOCC4)cc3)c2n1	20.2%
COc1ccc(Cc2nc(O)c3c(C)nc([C@@H](CCCc4ccccc4)[C@@H](C)O)n3n2)cc1OC	-9.71%
CN(C)CCCN1c2ccccc2Sc2ccc(C(F)(F)F)cc21	89.2%
O=C1NC(=O)c2cc(Nc3ccc(F)cc3)c(Nc3ccc(F)cc3)cc21	41.3%
COc1ccccc1C(=O)Nc1cccc(NC(=O)c2cccc(C)c2)c1	63.7%
COc1ccc(CC2NCCc3c2[nH]c2ccc(C)cc32)c(Cl)c1OC (stereo not given)	-1.23%
CN1CCc2c(c3ccccc3n2Cc2ccc(C(=O)NO)cc2)C1	101%
C/C(=N\NC(=O)[C@@H]1C(=O)NC[C@H]1c1ccccc1)c1cccc(Br)c1	17.4%
CNC(=O)c1cc2c(cn1)[nH]c1ccccc12	71.2%
[O-][S+](c1ccccc1)c1ccc2nnnn2n1 (stereo not given)	-5.95%
Clc1ccc2nsnc2c1NC1=NCCN1	-9.25%

SMILES	inhibition
CC1(C)S[C@@H]2[C@H](/N=C/N3CCCCCC3)C(=O)N2[C@H]1C(=O)O	7.48%
CC#CCOC(=O)c1c(C)nc2sc3c(c2c1N)CCC(O)C3 (stereo not given)	72.4%
CC/C(=C(/CC)c1ccc(O)cc1)c1ccc(O)cc1	19.4%
CC(=O)c1cc2c(o1)C(=O)c1ccccc1C2=O	25.7%
O=C(c1ccccc1)c1ccc2n1CCC2C(=O)O (stereo not given)	66.7%
O=C(O)CCc1nc2ccccc2[nH]1	10.6%
CC(=O)NC(C(=O)O)C(C)(C)SN=O (stereo not given)	2.51%
CN1[C@@H]2CC[C@H]1C[C@@H](OC(=O)c1c[nH]c3ccccc13)C2.CN1[C@@H]2CC[C@H]1C[C@H](OC(=O)c1c[nH]c3ccccc13)C2	2.5%
Clc1ccc2c(NCCNc3ccnc4cc(Cl)ccc34)ccnc2c1	14.9%
COc1ccc(-c2sc(NC(=O)C(C)(C)C)nc2C)cc1S(=O)(=O)Nc1ccc(O)cc1	-1.39%
CC(C)(C)c1cc(C(=O)/C=C/c2ccc(C(=O)O)cc2)cc(C(C)(C)C)c1	35.2%
Cc1ccc(C(=O)Nc2ccc(CN3CCN(C)CC3)c(C(F)(F)F)c2)cc1C#Cc1cnc2cccnn12	32.8%
Cc1ccc2c(=O)c3ccccc3n(CCCN)c2c1C	6.54%
O=C1N=C(NCc2cccs2)S/C1=C\c1ccc2ncccc2c1	68.2%
C[C@@H]([C@H](C)O)[C@H](N)C(=O)O	-7.36%
Oc1ccc(OCc2ccccc2)cc1	98.1%
CCN(CC)CCOc1ccc(Nc2ncc3cc(-c4c(Cl)cccc4Cl)c(=O)n(C)c3n2)cc1	12.6%
COc1cc(C[C@H](C)[C@H](C)Cc2ccc3c(c2)OCO3)ccc1O	0.28%
Nc1cc(Cl)c(N=C2NCCN2)c(Cl)c1	15.3%
O=C(NCC1CCCCN1)c1cc(OCC(F)(F)F)ccc1OCC(F)(F)F (stereo not given)	-2.24%
CCCCCCC[N+](CC)(CC)CCCCc1ccc(Cl)cc1	11%
O=C(O)c1cc(O)c2c3nc4ccccc4oc-3cc(=O)c2n1	5.48%
CC(=O)Nc1ccc(C(=O)Nc2ccccc2N)cc1	-0.35%
COc1cc(N)cn[n+]1-c1ccccc1	15.3%
CCC(=O)NC[C@@H]1C[C@H]1c1cccc2c1CCO2	-8.79%
CSc1ccc(OCc2ncc([N+](=O)[O-])n2C)cc1	57.1%
c1ccc2sc(SN3CCOCC3)nc2c1	58.2%

SMILES	inhibition
N#Cc1cccc(C(=O)Nc2cc(-c3ccccc3)nn2-c2ccccc2)c1	70%
O=C1c2c(O)cc(O)cc2O[C@H](c2ccc(O)c(O)c2)[C@H]1O	10.8%
CS(=O)(=O)c1ccc(-c2cnc(NCc3ccco3)n3cnnc23)cc1	7.67%
COC(c1ccccc1)(c1ccccc1)[C@H](Oc1nc(C)cc(C)n1)C(=O)O	-8.71%
COc1cccc(-c2cc(=O)c3ccccc3o2)c1N	97.4%
CCc1ccc(OCc2ccccc2C(=O)Nc2ccc3nc(C)cc(N)c3c2)cc1	80.4%
CCc1nc(-c2cccc(C)c2)c(-c2ccnc(NC(=O)c3ccccc3)c2)s1	15.3%
CCOC(=O)COc1ccc2c(c1)C[C@@H](NC[C@H](O)c1cccc(Cl)c1)CC2	16.8%
O=C1C(Cl)=C(NCCN2CCOCC2)C(=O)c2ncccc21	-2.93%
CCN(CC)CCOC(=O)C(Cc1cccc2ccccc12)CC1CCCO1 (stereo not given)	2%
CN(C)Cc1ccc(S(=O)(=O)n2ccc(/C=C/C(=O)NO)c2)cc1	101%
O=C(O)[C@H]1C[C@@H](CP(=O)(O)O)CCN1	7.25%
CNC(=O)c1c(C)oc2cc(Oc3ncnc4cc(OC)c(OC)cc34)ccc12	-6.42%
CC(=O)OCC(=O)[C@@]1(O)[C@@H](C)C[C@H]2[C@@H]3CCC4=CC(=O)C=C[C@]4(C)[C@@]3(F)[C@@H](O)C[C@@]21C	8.96%
CCCCCCCC/C=C\CCCCCCCC(=O)N[C@@H](CO)Cc1ccc(O)cc1	27.9%
CC(C(=O)O)c1ccc2c(c1)CC(=O)c1ccccc1S2 (stereo not given)	-3.14%
COc1ccc2nc(NC(=O)Nc3ccccc3)sc2c1	109%
CCCCCCCC[N+](C)(C)Cc1ccccc1	-8.69%
C[C@@H]1OC(O)[C@H](O)[C@H](O)[C@H]1O (stereo not given in full)	8.33%
CC(C)NC(=O)c1ccc(C#Cc2ccncc2)cn1	-5.33%
O=C(/C=C/c1cccnc1)c1ccncc1	2.24%
COc1cnc(-n2cnc(C)n2)c2[nH]cc(C(=O)C(=O)N3CCN(C(=O)c4ccccc4)CC3)c12	12.8%
Cc1cc(SCc2sc(-c3ccc(C(F)(F)F)cc3)nc2C)ccc1OCC(=O)O	46.6%
CCN1CCCC1CNC(=O)c1cc(S(=O)(=O)CC)c(N)cc1OC (stereo not given)	-7.98%
O=c1[nH]c([C@@H]2CCCN2)nc2c1oc1ccc(Cl)cc12	-8.21%
NC(=O)c1sc(-c2ccsc2)cc1N	101%
CC1=C(/C=C/C(C)=C/C=C/C(C)CC=O)C(C)(C)CCC1 (stereo not given)	0.68%

SMILES	inhibition
C[C@@H]1CN(Cc2ncccn2)C[C@H]1c1nc2c(cnn2C2CCOCC2)c(=O)[nH]1	-2.24%
Cc1cnc(NC(=O)Nc2cc(Br)c(C)cc2OC[C@@H]2CNCCO2)cn1	-8.01%
COc1nccnc1NS(=O)(=O)c1ccc(N)cc1	34.6%
Cc1cccc(C)c1NC(=O)CC12CCCN1CCC2	-8.45%
O=c1c2ccccc2nc2n1CCCCC2	111%
NC(=O)Nc1sc(-c2ccc(F)cc2)cc1C(N)=O	81.4%
CNC(=O)c1ccc2cc(C3(O)CCn4cncc43)ccc2c1 (stereo not given)	25.9%
CCOC(=O)[C@H](CCc1ccccc1)N[C@@H](C)C(=O)N1[C@H](C(=O)O)C[C@H]2CCCC[C@@H]21	3.93%
COc1cc(C[C@@H](CO)[C@H](CO)Cc2ccc(O)c(OC)c2)ccc1O	21.1%
CN1CC(=O)N=C1NC(=O)Nc1cccc(Cl)c1	89.3%
CCCn1c(=O)[nH]c(=O)c2nc[nH]c21	9.19%
CCc1cccc(CC)c1NC(=O)N1Cc2[nH]nc(NC(=O)c3ccc(N4CCN(C)CC4)cc3)c2C1	7.27%
COc1ccc([C@@H]2Sc3ccccc3N(CCN(C)C)C(=O)[C@@H]2OC(C)=O)cc1	10.1%
COc1cc([C@H]2Oc3cc([C@H]4Oc5cc(O)cc(O)c5C(=O)[C@@H]4O)ccc3O[C@@H]2CO)ccc1O	15.7%
Oc1cc(O)cc(O)c1	18.2%
CCCC(=O)Nc1cccc(NC(=O)c2ccccc2Br)c1	21%
O=C(O)COCCN1CCN(C(c2ccccc2)c2ccc(Cl)cc2)CC1 (stereo not given)	-6.57%
C[C@@]12CCC3[C@@](CC[C@@H]4[C@](C)(C(=O)O)CCC[C@@]34C)(CC1=O)C2 (stereo not given in full)	11.5%
CNCC(=O)O	15.9%
CCCCOC(=O)c1cc2c(cn1)[nH]c1ccccc12	78.3%
O=C(Cc1ccc(-c2ccccc2)cc1)Nc1ccccn1	56.6%
CCN(CC)CCCC(C)Nc1nc(C)cc(Nc2ccc3nc(C)cc(N)c3c2)n1 (stereo not given)	-7.44%
COc1cc(C2Oc3ccc(C4Oc5cc(O)cc(O)c5C(=O)C4O)cc3OC2CO)ccc1O (stereo not given)	-5.75%
Cc1cc(C(=O)Nc2nc3cccc(Cl)c3n2[C@@H]2CCCCN(C(=O)/C=C/CN(C)C)C2)ccn1	-3.32%
